The source of these data is PubChem BioAssay (Tox21).

SMILES strings stand for the structures. Inconclusive results are not listed. Activity calls are given as the source filed them. The call rests on the fitted dose curve; in most records, active means well fitted activation curve with a large enough effect in the signal ratio in the repeat runs (not every such curve was filed as active); inconclusive means weak or mixed curves; inactive means flat fitted curve, though single readings scatter; the % refers to the signal ratio.

This test in a line: qHTS assay to identify small molecule agonists of H2AX (AID 1224845). The following applies: CHO-K1 phospho-H2AX Ser139 HTRF, 3 h; series mostly up to 154 µM. The source says:
National Center for Advancing Translational Sciences [NCATS]
NIH Chemical Genomics Center [NCGC]
U.S. Environmental Protection Agency [EPA]
National Institutes of Environmental Health Sciences [NIEHS]
National Toxicology Program [NTP]
U.S. Food and Drug Administration [FDA]
HTRF phospho-H2AX (Ser139) assay (Cisbio Bioassays, US) enables the quantitative detection of the histone variant H2AX when phosphorylated on serine 139. When double-stranded DNA breaks, either by ionizing radiation or endogenous physiological processes, H2AX becomes phosphorylated at Ser139. This phospho-Ser139 serves as a sensitive biomarker for the detection of such breaks, localizing the site of DNA repair. So, HTRF phospho-H2AX Ser139 is a pertinent assay to study genome stability, the cell cycle, DNA repair, and it serves as a biomarker for cancer, and to understand aging. Wild type CHO-K1 cells were used to identify the inducers of Phospho-H2AX Ser 139 from the Tox21 10K compound collections.
Tox21 Assay Protocol Summary:
The CHO-K1 cells suspended in culture medium containing 10% FBS were dispensed at 1000 cells/ 3 ul/well in 1536-well white wall/solid bottom plates (Greiner Bio-One North America, NC) using a Multidrop Combi (Thermo Fisher Scientific Inc., Waltham, MA). After the assay plates were incubated at 37C overnight, 23 nl of compounds at 15 concentrations (from 5-48 columns) or positive control (from 1 to 4 columns) were transferred to the assay plates using a Pintool station (Wako, San Diego, CA) into each well resulting in a final DMSO concentration of 0.76%. After 3hr incubation at 37C, 1 uL/well Supplemented Lysis buffer (diluted 100 fold blocking reagent in lysis buffer) (HTRF Phospho-H2A.X (S139) Assay kit from Cisbio US Inc., Bedford, MA) was added using a Flying Reagent Dispenser (FRD) (Aurora Discovery, CA). After 10sec spin at 1000 rpm in a plate centrifuge, the assay plates were incubated at room temperature for 30 min. Then followed by the addition of 1 uL/well detection buffer (containing a mixture of two antibodies, one labeled with cryptate, Anti pH2AX (S139)-K and another labeled with d2, Anti H2AX-d2) using FRD. After incubation at room temperature for 24 hr, the time resolved fluorescence at excitation 320 nm and emissions at 665 nm and 620 nm was measured using an Envision plate reader (PerkinElmer, Waltham, MA).
For orientation: qHTS replaces the single test concentration by a dilution series.
Consider `CCCCCCOC(=O)c1ccccc1O`, for which the outcome was inactive.

Regarding `O=C(O)/C=C/c1ccc(Cn2ccnc2)cc1`, the result was inactive.

On to `CCC(C)OC(=O)N1CCCCC1CCO` (stereo not given), for which the call was inactive.

For the compound `COC(=O)CCCC(=O)O`, the call was inactive.

With `Cc1nccn1CC1CCc2c(c3ccccc3n2C)C1=O` (stereo not given), the compound was called inactive.

Consider `CCC(C(=O)NC(N)=O)c1ccccc1` (stereo not given), for which the call was inactive.

With `CC1=CC(C)C(C=O)C(C)C1` (stereo not given), the compound was classed as inactive.

Take `O=C1OC(=O)c2cc([N+](=O)[O-])ccc21`: the compound was called inactive.

With `COc1ccc(COC=O)cc1`, the compound was called inactive.

In the case of `CCCC(C)CO` (stereo not given), the result was inactive.

On to `Cc1ccccc1C(=O)O`, for which the outcome was inactive.

`CNc1ncnc2nc[nH]c12`: the compound was called inactive.

Consider `CCCCc1ccc(N)cc1`, for which the call was inactive.

On to `C=C(C)C(=O)NCCCN(C)C`, for which the result was inactive.

With `C1COCCO1`, the outcome was inactive.

`CO[Si](OC)(OC)OC`: the outcome was inactive.

On to `CCN(CC)S(=O)(=O)c1ccc(C(=O)O)cc1`, for which the compound was called inactive.

Regarding `NS(=O)(=O)c1cc(C2(O)NC(=O)c3ccccc32)ccc1Cl` (stereo not given), the compound was classed as inactive.

Take `O=C1CC2(CCCC2)CC(=O)N1`: the compound was classed as inactive.

Consider `Cc1ncc(CSSCc2cnc(C)c(O)c2CO)c(CO)c1O`, for which the call was inactive.

As for `CCCCC=O`, the compound was called inactive.

`C(=C(c1ccccc1)c1ccccc1)c1ccccc1`: the call was inactive.

Turning to `CSc1nc(NC2CC2)nc(NC(C)(C)C)n1`, the outcome was inactive.

As to `CC1=CC(=O)CCC1`, the result was inactive.

In the case of `N#CCc1ccccc1[N+](=O)[O-]`, the compound was called inactive.

Consider `CCCCCCCCCCCCCCCCCCOCC(O)CO` (stereo not given), for which the outcome was inactive.

Turning to `NC(=O)c1ncn([C@@H]2O[C@H](CO)[C@@H](O)[C@H]2O)c1N`, the compound was classed as inactive.

Regarding `CCCC(C)C(=O)O` (stereo not given), the compound was called inactive.

For the compound `Nc1[nH]c(=O)ncc1F`, the call was inactive.

Take `C=CCOCC(O)CS(=O)(=O)O` (stereo not given): the outcome was inactive.

As to `NC1CCN(c2cccc(Cl)n2)CC1`, the compound was classed as inactive.

As for `O=c1[nH]c2ccccc2c(=O)n1CCCl`, the result was inactive.

As for `O=C(O)c1ccccc1S`, the outcome was inactive.

For the compound `CCCCN(CCO)CCO`, the compound was classed as inactive.

As for `CC(C)COC(=O)C(C)C`, the compound was called inactive.

On to `NC(CS)C(=O)O` (stereo not given), for which the compound was called inactive.

Take `CO`: the result was inactive.

Regarding `CCCCCCCCN(C)CCCCCCCC`, the compound was classed as inactive.

For `c1ccc2cnncc2c1`, the outcome was inactive.

Regarding `CCN1CCCC1CNC(=O)c1cc(S(N)(=O)=O)ccc1OC` (stereo not given), the result was inactive.
